Test results: PMC5540273 (PLoS ONE, 2017)
Values joined by “and” are separate entries in the source; they are usually repeats but may differ in a detail not shown here. Identical values can stand only once. Like-named read-outs stand apart in the source and are kept apart here.

Columns and labels:
[1] = system: STK16; details: n = 1
[2] = system: STK39; details: n = 1
[3] = system: SYK; details: n = 1
[4] = system: SgK110; details: n = 1
[5] = system: TBK1; details: n = 1
[6] = system: TGFBR1; details: n = 1
[7] = system: TIE1; details: n = 1
[8] = system: TLK1; details: n = 1
[9] = system: STK33; details: concentration: 1 μM, replicates: in singlicate; n = 1
[10] = system: STK35; details: concentration: 1 μM, replicates: in singlicate; n = 1
[11] = system: STK36; details: concentration: 1 μM, replicates: in singlicate; n = 1
[12] = system: T1, TAK1; details: concentration: 1 μM, replicates: in singlicate; n = 1
T1 construct: gene MAP3K7

[13] = system: TAOK1; details: concentration: 1 μM, replicates: in singlicate; n = 1
[14] = system: TAOK2; details: concentration: 1 μM, replicates: in singlicate; n = 1
[15] = system: TAOK3; details: concentration: 1 μM, replicates: in singlicate; n = 1
[16] = system: TEC; details: concentration: 1 μM, replicates: in singlicate; n = 1
[17] = system: TESK1; details: concentration: 1 μM, replicates: in singlicate; n = 1
[18] = system: TGFBR2; details: concentration: 1 μM, replicates: in singlicate; n = 1
[19] = system: T2, TIE2; details: concentration: 1 μM, replicates: in singlicate; n = 1
T2 construct: gene TEK

[20] = system: TLK2; details: concentration: 1 μM, replicates: in singlicate; n = 1
[21] = concentration: 1 μM,replicates: in singlicate, 1 µM
[22] = concentration: 1 μM, replicates: in singlicate
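Note: KINOMEscan kinase panel screen.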

## CSc1nn2c(=O)cc(N3CCOCC3)nc2n1Cc1cccc(C(F)(F)F)c1C [GSK2363608]
[1]; [21]
  %Inh: 23% and 13%
[2]; [21]
  %Inh: 8% and 13%
[3]; [21]
  %Inh: 30% and 26%
[4]; [21]
  %Inh: 0% and 6%
[5]; [21]
  %Inh: 20% and 5%
[6]; [21]
  %Inh: 11% and 17%
[7]; [21]
  %Inh: 0% and 2%
[8]; [21]
  %Inh: 8% and 0%

## Cl.c1ccc(-c2n[nH]cc2-c2ccnc(-c3ccc(CN4CCOCC4)cc3)c2)nc1 [GW776245]
[6]; 1 µM
  %Inh: 94.5%

## CN(C)CCN(C)C(=O)c1cc(-c2ccncc2)c(-c2ccc(Cl)c(O)c2)o1.Cl.Cl [SB-710397]
[1]; [22]
  %Inh: 4%
[9]
  %Inh: 0%
[10]
  %Inh: 0%
[11]
  %Inh: 0%
[2]; [22]
  %Inh: 33%
[3]; [22]
  %Inh: 17%
[4]; [22]
  %Inh: 6%
[12]
  %Inh: 0%
[13]
  %Inh: 0%
[14]
  %Inh: 0%
[15]
  %Inh: 0%
[5]; [22]
  %Inh: 0%
[16]
  %Inh: 6%
[17]
  %Inh: 43%
[6]; [22]
  %Inh: 0%
[18]
  %Inh: 72%
[7]; [22]
  %Inh: 7%
[19]
  %Inh: 0%
[8]; [22]
  %Inh: 0%
[20]
  %Inh: 0%

## COc1ccc(Nc2nccc(-c3cccc(NC(=O)c4cc5cc(F)ccc5[nH]4)c3)n2)cc1 [GSK1229782]
[1]; [22]
  %Inh: 22%
[9]
  %Inh: 5%
[10]
  %Inh: 0%
[11]
  %Inh: 0%
[2]; [22]
  %Inh: 4%
[3]; [22]
  %Inh: 49%
[4]; [22]
  %Inh: 0%
[12]
  %Inh: 64%
[13]
  %Inh: 2%
[14]
  %Inh: 0%
[15]
  %Inh: 0%
[5]; [22]
  %Inh: 24%
[16]
  %Inh: 19%
[17]
  %Inh: 34%
[6]; [22]
  %Inh: 17%
[18]
  %Inh: 10%
[7]; [22]
  %Inh: 0%
[19]
  %Inh: 17%
[8]; [22]
  %Inh: 4%
[20]
  %Inh: 0%

## Fc1cccc(COc2nnc(-c3ccc4c(c3)CCO4)o2)c1
[1]; [22]
  %Inh: 7%
[9]
  %Inh: 2%
[10]
  %Inh: 4%
[11]
  %Inh: 7%
[2]; [22]
  %Inh: 0%
[3]; [22]
  %Inh: 0%
[4]; [22]
  %Inh: 0%
[12]
  %Inh: 7%
[13]
  %Inh: 0%
[14]
  %Inh: 0%
[15]
  %Inh: 0%
[5]; [22]
  %Inh: 0%
[16]
  %Inh: 33%
[17]
  %Inh: 0%
[6]; [22]
  %Inh: 10%
[18]
  %Inh: 0%
[7]; [22]
  %Inh: 7%
[19]
  %Inh: 0%
[8]; [22]
  %Inh: 25%
[20]
  %Inh: 0%

## Cl.O=C(Nc1cccc(-c2nn3ncccc3c2-c2ccnc(Nc3cccnc3)n2)c1)c1c(F)cccc1F [GSK312879]
[1]; [22]
  %Inh: 3%
[9]
  %Inh: 0%
[10]
  %Inh: 0%
[11]
  %Inh: 96.7%
[2]; [22]
  %Inh: 17%
[3]; [22]
  %Inh: 3%
[4]; [22]
  %Inh: 0%
[12]
  %Inh: 0%
[13]
  %Inh: 5%
[14]
  %Inh: 0%
[15]
  %Inh: 7%
[5]; [22]
  %Inh: 0%
[16]
  %Inh: 13%
[17]
  %Inh: 0%
[6]; [22]
  %Inh: 0%
[18]
  %Inh: 0%
[7]; [22]
  %Inh: 34%
[19]
  %Inh: 1%
[8]; [22]
  %Inh: 0%
[20]
  %Inh: 0%
